# High-throughput results from PubChem.
# AMA1 RON2 block: disrupts binding of P. falciparum AMA1 to RON2; AlphaScreen AMA1-biotinylated RON2 peptide binding; Potency, µM (series often up to 58.2 µM), for inactives: at the highest dose activity change, negative = inhibition, most hits filed as inhibitors; actives 0.2% (n = 360,000); AID 720542;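 note: potency is the fitted concentration of half-maximal effect; 0% = vehicle wells and -100% = peptide control; nearly all actives have a fitted effect of over 45% in size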
#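 AMA1 (3D7) with his tag at 25 nM final met compounds first, then biotinylated RON2 peptide at 25 nM; detection used donor plus acceptor beads, 10 µg/mL apiece, read by AlphaScreen after 30 min at room temperature.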
# Shiga toxin inh: blocks Shiga toxin action in Vero cells. inhibition, % at 38.7 µM. Vero cells, Shiga toxin protein synthesis inhibition reporter. AID 2315. actives 9.2% (n = 290,000); in the data active = inhibition mostly above about 28%, no sharp cut-off; inactive = mostly below about 43%; note: 0% is about no effect
# SARS PLP yeast: blocks SARS-CoV papain-like protease in a yeast assay; S. cerevisiae expressing SARS-CoV PLpro, growth rescue; Potency, µM (doses to about 32.9 µM), without a hit: top-dose activity, positive = growth rescue, actives largely listed as activators; actives 0.19% (n = 330,000); calls by dose curve; note: potency is the fitted concentration of half-maximal effect; 0% is about no effect; nearly all actives have a fitted effect of over 55% in size
# Pf growth 48h: P. falciparum growth inhibition at 48 hours (one generation) | P. falciparum luciferase growth in erythrocytes, 48 h | Potency, µM (doses to about 28.7 µM), for the others: at the top dose activity change, negative = inhibition, actives largely listed as inhibitors | actives 5.9% (n = 310,000) | AID 504832; note: potency is the fitted concentration of half-maximal effect; % is set by controls: 0 for no effect and ±100 for the full control effect
#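 First compound was added to culture medium, then infected red cells at 0.1% parasitemia and 2% hematocrit (final). After incubation at 37 C under 5% CO2, luciferase detection reagent was dispensed and light output recorded.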
# Pf growth 96h: inhibits malaria parasite growth, 96 h; actives 6.9% (n = 320,000); P. falciparum luciferase reporter growth, 96 h; Potency, µM (doses to about 28.7 µM), inactives show at the top dose activity change, negative = inhibition, usual class: inhibitors; note: potency is the fitted concentration of half-maximal effect; % is set by controls: 0 for no effect and ±100 for the full control effect
#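 Erythrocytes infected with luciferase-expressing P. falciparum were dispensed at 2% hematocrit and 0.05% parasitemia (final), then incubated with compounds 96 hours at 37 C in 5% CO2. Luminescence after detection reagent addition reported growth.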
# Cycloheximide cs: counter-screen for Shiga toxin inhibitors: cycloheximide protein synthesis inhibition | cell reporter, cycloheximide protein synthesis inhibition counterscreen | max response, % | actives 12% (n = 300,000) | AID 2314; in the data active = max response mostly above about 13%, no sharp cut-off; inactive = mostly below about 14%; note: read at 38.3 µM for the half of the compounds with a filed dose; 0% is about no effect
# Active calls of the source: *; i = inactive; u = inconclusive; x = not tested or not shown; [ ] = another dose, or the depositor's remark. Most compounds without a hit are left out; they make up all but 19% or so of the library. Unless noted, calls come from the whole dose curve; as a rule, active = well fitted curve in the direction sought with a large enough effect; inconclusive = small, poorly fitted or top-dose-only effect, or another doubt; inactive = no such curve, though single readings can be large; an effect the other way counts as inactive or inconclusive.
SMILES,AMA1 RON2 block,Shiga toxin inh,SARS PLP yeast,Pf growth 48h,Pf growth 96h,Cycloheximide cs
Cc1cc(C)c2nc(N)sc2c1,2%,30,-20%,-27%,u,34*
Cc1ccc2oc(/N=C(\N)NC(=O)C3CC3)nc2c1,95%,65*,-2%,121%,i,55*
CC(C)(C)c1ccc(OCC(=O)Nc2cccc(S(=O)(=O)NC3=NCCCCC3)c2)cc1,-13%,x,1%,u,u,x
CCN(CC)c1nc(-c2cccc(OC)c2O)nc2ccccc12,u,-15,-6%,x,15%,-4
Cc1ccc(C2C(C(=O)c3ccco3)=C(O)C(=O)N2c2ncccn2)cc1 (stereo not drawn),-6%,1,2%,86%,38%,9
CC(=O)C1CN(S(=O)(=O)c2ccc(C)cc2)C(c2ccccc2)CC1C (stereo not drawn),-13%,x,x,x,x,x
Cc1cc(SCC(=O)N/N=C/c2ccc(O)c(O)c2)nc2ccccc12,-4%,-2,-7%,50%,55%,1
CC(=O)NCCC(=O)N1CCCC(CNC(=O)c2ccc(-c3ccccc3)cc2)C1 (stereo not drawn),5%,27,0%,27%,0%,15*
COc1ccc(Oc2cnc3ccccc3n2)cc1,12%,51*,-5%,132%,157%,31*
Cc1ccc(C(=O)CCNc2ccccc2)o1,2%,76*,x,-3%,x,27*
CCCCCc1c(-c2ccc(F)cc2F)ncn1CCc1ccccc1OC,-24%,x,x,x,x,x
CCOc1ccc(NC(=S)NCCCc2ccccc2)cc1,26%,19,-3%,-15%,0%,-1
Cc1[nH]c2c(Br)cccc2c1[C@H]1[C@@H](CC#N)C1(C)C,4%,63*,-32%,u,u,42*
CN(Cc1ccon1)Cc1cn(C)nc1-c1ccc2c(c1)OCCO2,30%,6,2%,20%,1%,-5
CCN(CC)c1ccc(NC(=O)CSc2ccsc2[N+](=O)[O-])c(C)c1,-28%,0,10%,-28%,4%,5
COc1cccc(/C=N/NC(=O)CNC(=O)/C=C\c2ccccc2)c1O,-8%,41*,12%,5%,-9%,28*
C[C@H](CO)N1C[C@H](C)[C@@H](CN(C)C(=O)Nc2ccccc2)Oc2ccc(NC(=O)CCC(F)(F)F)cc2C1=O,16%,x,-28%,x,x,x
CC(C)=NOC(=O)c1ccc(-c2ccccc2)cc1,2%,30,-72%,u,u,9
CCOc1ccccc1NC(=O)CN(c1ccc(C)cc1)S(=O)(=O)c1c(C)noc1C,-16%,10,-1%,4.1µM*,91%,3
Cc1ccc(-c2nnn(CCC(=O)NC3CCCC3)n2)cc1,-1%,32,3%,-18%,u,17*
O=C(Nc1ccn(Cc2ccccc2F)n1)c1ccc(COc2cc(Cl)ccc2Cl)o1,-1%,-14,-2%,u,u,8
Cc1ccc(C(=O)NCCSC(C)(C)C)cc1,2%,31,9%,x,72%,43*
O=C(CSc1ccc(-c2ccccn2)nn1)NC1CCCC1,-10%,25,4%,6%,u,15
O=C(O)c1ccc(N/N=C/c2ccc(OC(=O)c3ccccc3Cl)cc2)cc1,-15%,19,0%,41%,158%,21*
CCOC(=O)c1sc(NC(=O)CCN2C(=O)c3ccccc3C2=O)c(C(=O)OCC)c1C,0%,22,12%,16%,13µM*,13*
SMILES,AMA1 RON2 block,Shiga toxin inh,SARS PLP yeast,Pf growth 48h,Pf growth 96h,Cycloheximide cs
CCn1ncc(CN2CCCC(C(=O)c3cccc(OC(C)C)c3)C2)c1C (stereo not drawn),8%,2,1%,u,-13%,0
CCOc1ccc(C(=O)c2cccs2)cc1,7%,44,2%,120%,x,27*
CCCC(C(=O)Nc1ccc(C)c(S(=O)(=O)N2CCOCC2)c1)c1ccccc1 (stereo not drawn),13%,x,-7%,10µM*,u,x
Cc1ccc(S(=O)(=O)N2CCN(C(=O)CN3C(=O)c4ccc([N+](=O)[O-])cc4C3=O)CC2)c(C)c1,5%,x,-1%,19%,19%,x
CCOC(=O)N1CCN(C(=O)CSc2ccc(-c3ccccc3OC)nn2)CC1,0%,-3,2%,u,4.7µM*,9
CCN(CCn1cccn1)C(=O)c1cc(COc2ccc(F)c(F)c2)on1,-4%,50*,-4%,31%,3%,30*
CN(C)CCn1c(=O)n(Cc2ccco2)c(=O)c2c3c(sc21)CCCCC3,0%,-9,2%,u,7.4µM*,-4
O=C(NCCc1ccccc1)c1coc(=O)c(Br)c1,16%,26,-3%,-20%,17%,14*
Clc1ccccc1-c1nc(-c2ccccc2)n[nH]1,-9%,125*,-19%,136%,x,53*
c1ccc(C(c2nnnn2C2CCCC2)N2CCN(c3ccccc3)CC2)cc1 (stereo not drawn),-14%,-3,-20%,13µM*,u,-3
C[C@H]1CN=C(N(C)C)N1CC1CCCC1,16%,x,-1%,-19%,u,x
CCCCCn1c(=O)c(C(=O)Nc2cc(C)ccn2)c(O)c2ccccc21,10%,x,-1%,u,-2%,-2
O=C(C1CCN(C2CCN(CC3CC=CCC3)CC2)CC1)N1CCOCC1 (stereo not drawn),-5%,-16,1%,-11%,19%,-2
CC(C)(C)c1ccc(C(=O)NNC(=S)NCC2CCCO2)cc1 (stereo not drawn),47%,26,26%,18%,21%,9
O=C(Nc1ccc(F)cc1)C(c1ccccc1)N1CCN(S(=O)(=O)c2c(F)cccc2F)CC1 (stereo not drawn),6%[11.6 µM],10,3%,u,u,3
O=C(NCc1nnc2c(C(F)(F)F)cc(Cl)cn12)c1cccs1,2%,-1,7%,14%,5%,-6
NC(=O)C(C(=O)/C=C/c1ccc(Cl)cc1)=C1SCCS1,2%,39,0%,u,8.3µM*,15*
COc1ccc(OCc2cc(C(=O)NC(C)Cc3ccccn3)no2)c(Cl)c1 (stereo not drawn),2%,37*,-2%,u,48%,35*
O=C(CSc1nnc(-c2ccncc2)o1)N1CCc2ccccc2C1,-2%,-7,1%,-1%,13%,-2
CCCSc1nc(C)c(C(C)=O)cc1C#N,13%,-11,3%,-9%,x,-5
CCCc1ccc(NC(C)C(=O)Nc2ccc(S(=O)(=O)N3CCOCC3)cc2)cc1 (stereo not drawn),-18%,x,-4%,u,5.2µM*,x
O=C1NC2=C(C(=O)CCC2)C(c2ccccc2[N+](=O)[O-])N1 (stereo not drawn),0%,-11,1%,1%,27%,-8
Cc1cc(Cl)c2oc(C(=O)N(C)Cc3cc(C)[nH]n3)c(C)c2c1,-7%,12,-2%,0%,9%,10
Cc1ccsc1C(=O)Nc1cc(Cl)ccc1-n1cncn1,11%,x,x,x,x,x
CN1C[C@@H]2[C@@H]3C(=O)N(Cc4ccccc4)C(=O)[C@@H]3[C@](Cc3ccccc3)(C1=O)N2C(=O)c1ccc(Cl)cc1,-3%,x,x,x,x,x
CCOC(=O)c1c(-c2ccc(F)cc2)csc1NC(=O)CN1C(=O)NC2(CCCCC2C)C1=O (stereo not drawn),19%,2,13%,10µM*,9.3µM*,-1
c1ccc2cc(OCCOCCOc3ccc4ccccc4c3)ccc2c1,1%,-4,0%,37%,10%,2
Cc1ccc(NC(=O)C2CSC3(C)CCC(=O)N23)cc1S(=O)(=O)N1CCCCCC1 (stereo not drawn),0%,x,4%,u,u,x
